# Measured values taken from the supplement of paper PMC3334620.
# The full ranking holds about 33,000 sequences; the median of “E-score (-0.5 to 0.5)” is about -0.053, and the highest 2% start at about 0.37. Shown is part of a subset that was picked to be rich in the highest values.
# Biological target: Hap1 (UniProt P0CE41)
# Assay: PBM E-score (8-mer binding enrichment) (E-score (-0.5 to 0.5)); higher = stronger / more preferred TF binding
# Conditions: protein concentration: 200 nM; construct: GST-DNA-binding domain
# Description: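 Universal 'all 10-mer' protein binding microarrays (Agilent AMADID 015681) probed with GST-tagged S. cerevisiae TFs (full-length or DBD) made by in vitro transcription/translation (PURExpress), about 100-200 nM. Bound TF was detected with fluorescent anti-GST. Each ungapped 8-mer (which stands for itself and its reverse complement) is scored by the PBM enrichment score (E-score), a modified Wilcoxon-Mann-Whitney statistic from -0.5 to +0.5, computed with the Universal PBM Analysis Suite. Scale: above 0.35 generally sequence-specific binding.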
# Chain of UniProt P0CE41 (P0CE41 whole entry): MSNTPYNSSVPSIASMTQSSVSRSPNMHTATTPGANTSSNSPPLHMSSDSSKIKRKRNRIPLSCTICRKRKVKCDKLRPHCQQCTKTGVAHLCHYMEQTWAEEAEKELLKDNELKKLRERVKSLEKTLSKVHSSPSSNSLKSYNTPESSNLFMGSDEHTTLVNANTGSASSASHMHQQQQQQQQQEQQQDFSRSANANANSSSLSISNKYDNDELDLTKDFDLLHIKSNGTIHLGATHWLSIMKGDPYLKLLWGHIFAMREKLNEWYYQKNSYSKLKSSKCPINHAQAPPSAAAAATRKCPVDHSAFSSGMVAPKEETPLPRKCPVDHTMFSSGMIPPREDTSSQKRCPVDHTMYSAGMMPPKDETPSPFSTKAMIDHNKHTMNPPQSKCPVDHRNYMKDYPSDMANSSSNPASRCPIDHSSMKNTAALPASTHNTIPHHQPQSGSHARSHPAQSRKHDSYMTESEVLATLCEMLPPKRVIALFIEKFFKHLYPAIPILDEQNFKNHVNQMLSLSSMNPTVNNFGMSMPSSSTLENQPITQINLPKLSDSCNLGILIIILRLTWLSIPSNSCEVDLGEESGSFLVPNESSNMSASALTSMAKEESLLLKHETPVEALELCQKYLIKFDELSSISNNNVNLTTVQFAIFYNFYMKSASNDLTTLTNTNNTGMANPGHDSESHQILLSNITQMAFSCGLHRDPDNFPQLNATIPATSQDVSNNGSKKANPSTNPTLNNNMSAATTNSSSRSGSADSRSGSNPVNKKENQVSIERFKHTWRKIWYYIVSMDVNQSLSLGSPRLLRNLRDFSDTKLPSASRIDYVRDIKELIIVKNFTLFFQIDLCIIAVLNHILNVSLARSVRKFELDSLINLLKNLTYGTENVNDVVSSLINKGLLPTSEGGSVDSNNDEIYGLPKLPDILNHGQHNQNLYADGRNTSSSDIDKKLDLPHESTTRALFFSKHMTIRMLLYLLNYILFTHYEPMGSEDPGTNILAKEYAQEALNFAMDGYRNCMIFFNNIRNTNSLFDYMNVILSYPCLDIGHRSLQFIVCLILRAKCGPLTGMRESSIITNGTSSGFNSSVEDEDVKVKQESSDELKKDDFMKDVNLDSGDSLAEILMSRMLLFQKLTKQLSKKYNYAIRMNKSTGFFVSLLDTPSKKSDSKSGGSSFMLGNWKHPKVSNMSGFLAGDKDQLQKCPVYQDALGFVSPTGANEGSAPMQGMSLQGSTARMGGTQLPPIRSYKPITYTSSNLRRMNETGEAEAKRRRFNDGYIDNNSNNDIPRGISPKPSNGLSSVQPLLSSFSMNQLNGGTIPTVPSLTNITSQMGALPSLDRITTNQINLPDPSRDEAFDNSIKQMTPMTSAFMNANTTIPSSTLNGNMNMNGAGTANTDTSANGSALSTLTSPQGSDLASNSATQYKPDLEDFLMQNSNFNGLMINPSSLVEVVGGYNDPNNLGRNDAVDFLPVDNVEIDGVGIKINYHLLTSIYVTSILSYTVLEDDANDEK
row,Sequence,PBM E-score
1,ATCCGACA,0.305
2,CCCGTTAA,0.297
3,CCCCCGAG,0.308
4,CACTGACG,-0.147
5,GTTGCAAA,-0.0687
6,ATTTACCG,0.376
7,AGCTCCGG,0.43
8,CACCGGCA,0.201
9,ACTGCCGA,0.261
10,CGCCGTTA,0.291
11,ACACCGGT,0.359
12,GCCGAGGA,0.294
13,CCGATATC,0.458
14,ATCGGGCG,0.36
15,AGGCCACC,-0.0824
16,AGTCCGTA,0.269
17,CACATCGC,0.0343
18,GCCGATAC,0.417
19,ACTTCCGC,0.249
20,TATCGGCA,0.425
21,GCTCCGGA,0.444
22,CATTCAGA,-0.141
23,ATTCCCGC,0.318
24,CGCGTTGC,0.159
25,CATCGAGG,-0.23

row,Sequence,PBM E-score
1,TGGCTTAA,-0.0483
2,CTACTAGC,0.0698
3,CGGGGGTA,0.425
4,CTCTACAG,-0.311
5,GGTTCCAA,0.14
6,CACGGACC,0.341
7,ACCCGAAT,0.314
8,ATACCCTA,-0.203
9,CTCCGTAA,0.296
10,TTACGGAA,0.317
11,GAGTCGCC,-0.0011
12,AAACCCGC,0.335
13,AACCCCGA,0.456
14,CTTCCGGA,0.404
15,CGCCGAAC,0.344
16,CTAACTCA,-0.177
17,CTCCGGTC,0.431
18,ATGTGACG,-0.166
19,CTACCGAG,0.139
20,CGGAAATC,0.352
21,GCACAGAC,0.0195
22,ATAACTCA,-0.0521
23,AAACTAGC,-0.188
24,ACTCGCAA,-0.231
25,CTGCGAGA,-0.215

row,Sequence,PBM E-score
1,GGAGATAC,0.438
2,GCATCGGA,0.383
3,AGGGCTGG,-0.101
4,ACCAAGCG,0.0447
5,TGGTACAA,-0.376
6,CAGTAGGC,-0.174
7,GCATAGGA,-0.136
8,CAGCCCTA,-0.0376
9,AGAATCAT,-0.259
10,GGAGAGAC,0.101
11,CTATTTTC,0.0335
12,TCGGAAAA,0.402
13,GGACCTAA,0.371
14,CCTGAGAA,-0.253
15,TCCCCCGA,0.393
16,AACGGGGG,0.158
17,ATCTGGCG,0.0049
18,CCAAATGA,0.00146
19,AATCGCCT,0.0771
20,AAATTCCC,0.145
21,AAATTGAG,-0.0939
22,CCGGATAC,0.323
23,ATAACCGC,0.157
24,CTGTCCGC,0.113
25,CGGACGGC,0.327

row,Sequence,PBM E-score
1,TGCAGACA,-0.233
2,ATTACCGG,0.434
3,AAATCCCA,-0.0185
4,ATGGTTTG,0.0601
5,GGGTCCCA,-0.0688
6,ACTCCTGG,-0.171
7,CCCCGCAA,0.258
8,CTACGGAG,0.32
9,ATGCGCGA,0.188
10,CCACCGAG,0.14
11,AGCAATAT,-0.105
12,TCGTAAAA,0.0494
13,AAGTGGCG,-0.0765
14,ATACCGCA,0.284
15,CGGACGTA,0.443
16,CGGACCCA,0.346
17,ATGTGGAC,-0.149
18,CGGAGGTA,0.443
19,AATCGGAC,0.345
20,CCGGTAAC,0.36
21,ACGACCGA,0.275
22,CGGTTAAC,0.203
23,GTACCGGA,0.393
24,ATGAAGTG,-0.133
25,AAGTCCTA,0.0348

row,Sequence,PBM E-score
1,GCCGGGCA,0.301
2,CCGGACTA,0.404
3,AGCAGGAT,-0.0378
4,ACCGGCCG,0.439
5,ACCTTACT,0.105
6,GCCGAACA,0.233
7,AACCTGTG,-0.315
8,AAGTCCAT,-0.00211
9,CGATATCC,0.375
10,ATTGAACC,-0.0801
11,CCGAAGTA,0.365
12,CGTATCGC,0.208
13,ACAGGCTG,-0.256
14,CCGGAGGA,0.432
15,ACCCGCTA,0.209
16,AGGCGGAA,0.0183
17,AGACTGAT,-0.159
18,GGGACGAA,0.0323
19,ACCGACAG,0.289
20,ACAAGGGC,-0.112
21,TGCGGACA,0.22
22,CCGACCGC,0.181
23,ACCGTAAA,0.0865
24,ATTTCCCC,0.181
25,AGGCTGTG,-0.019

row,Sequence,PBM E-score
1,CAACTCCG,0.398
2,ACTTCTAG,-0.146
3,CGGTCGTC,0.165
4,ACGATAAG,0.245
5,TGTCGAAA,-0.229
6,AAAGCCCC,0.106
7,AACTCCCG,0.333
8,CTAAGAGC,-0.0334
9,CAAAGCAC,-0.138
10,ATGTCCGA,0.463
11,ATCTAGCG,0.00616
12,CGCCCGGA,0.4
13,ACCGGGAA,0.35
14,CCTCCGAA,0.334
15,CCGTTCCA,0.172
16,GTCCGGAA,0.416
17,AGGAGTTA,0.292
18,ATCGGAGA,0.415
19,AGACCTTA,-0.154
20,CCGAAAGA,0.319
21,AATCTCCT,0.0543
22,CCACCTTA,-0.00422
23,CACCCCAC,-0.026
24,ACTCCGCC,0.306
25,ATCTCCGA,0.486

row,Sequence,PBM E-score
1,ACCGGGGA,0.284
2,TGGATGAA,-0.183
3,TAATCGGA,0.317
4,CTCCGAGC,0.386
5,GACGGGGC,0.0768
6,AGTTTCTA,-0.167
7,ACGCCTAC,-0.0649
8,AGGACTTA,0.18
9,AAGTGCGA,0.00701
10,ACCCGGGG,0.306
11,ACAGGTTC,-0.216
12,CTCTCCGC,0.0772
13,ATCATCGC,0.0926
14,TCTGTGAA,-0.101
15,CAATTCTG,-0.284
16,AAAGCCGC,0.305
17,GCCCGGAA,0.402
18,CCCCGACC,0.238
19,ACAAACGA,-0.145
20,ACCCGGGA,0.328
21,AACAAATC,-0.00416
22,ACAGATCA,-0.0146
23,AGTTCCGG,0.394
24,ACATCCGG,0.427
25,ACGGACCA,0.344

row,Sequence,PBM E-score
1,CTCCGATC,0.311
2,AAATCCGC,0.387
3,AACGGACG,0.305
4,AGCGGACG,0.297
5,CCCGAAAA,0.426
6,ATCACGGA,0.352
7,GCCCGGTA,0.38
8,CGGGTATA,0.435
9,CGCGTAAA,0.188
10,AGCATCCG,0.215
11,ACCTGCCG,-0.0501
12,ACGTCCGG,0.411
13,AAGTCCGC,0.427
14,GCGATAAC,0.322
15,GCCGGTAC,0.293
16,CCGACGGA,0.386
17,CAGTCCGG,0.364
18,ACCCCGGG,0.357
19,GACGGAAC,0.174
20,GATTTATA,0.146
21,ACGGGGAC,0.159
22,CGGCGGAG,0.387
23,AATATCGC,0.314
24,ACCGACGT,0.185
25,AACTCAGG,-0.116

row,Sequence,PBM E-score
1,CGGACATC,0.365
2,AGGCCGAT,0.327
3,CGAGGAGC,0.0181
4,GAGTCCGA,0.35
5,AACGGAAT,0.306
6,AACGGATA,0.398
7,TCCCGGGA,0.392
8,CTATCGTA,-0.17
9,GGGCCGAC,0.312
10,ACCTCGCT,0.0563
11,CGCGGCCG,0.27
12,CAGTCCGC,0.0912
13,GTCGGGGA,0.301
14,ACCGAGCG,0.384
15,CCCGGCCA,0.291
16,GGACCCAA,0.124
17,CCCCGGAG,0.393
18,AAAACGGG,0.174
19,ATGTAGCG,-0.0634
20,CGGCGCCG,0.406
21,GGGAGATA,0.268
22,CCGCCCGA,0.37
23,AATGTCCG,0.443
24,AGGTCCAG,-0.0779
25,ACATGGAC,-0.143

row,Sequence,PBM E-score
1,CCGATGTC,0.295
2,AAACCCGG,0.454
3,AGAGATAC,-0.0992
4,ATTTTGGA,0.147
5,ATTTTCGC,0.0139
6,CAGATCCC,0.0493
7,GCTTTTAC,0.14
8,GAGAGAGA,-0.0161
9,CGTTCCGA,0.123
10,CACCGAAA,0.261
11,CGGAGAAA,0.413
12,CCGGCCGC,0.299
13,AGTTACTA,-0.128
14,CAGGAGAA,-0.147
15,CTCTCGGC,0.318
16,ACTATCGA,-0.0147
17,CCCGGAAC,0.31
18,GCTCCGAC,0.212
19,ACCGGGCA,0.288
20,GCGACAGC,0.0479
21,ACTTCCGA,0.31
22,ATCCCCCC,-0.00218
23,ACACCCGA,0.305
24,ATCCCCTG,-0.324
25,CCTCGGAA,0.314

row,Sequence,PBM E-score
1,AACTAACA,-0.0716
2,GACCGAAA,0.385
3,AAGGCCGA,0.435
4,CATTTCCG,0.352
5,GCTCTACA,-0.124
6,CGGATATA,0.482
7,CCGATCGG,0.402
8,GACCCAAA,-0.00261
9,AACGGTCG,0.23
10,GGGGTTAA,0.386
11,AGTAGTGA,-0.1
12,GTGCTGCA,0.0816
13,TAACGGAA,0.375
14,ATTCCGAG,0.397
15,ACACTCAG,-0.208
16,CTCCTCAC,-0.186
17,TATCCGCA,0.253
18,CGGAGCGC,0.258
19,ATCAGTGC,-0.212
20,ACGAGCGC,-0.00987
21,ACCCCCGT,0.126
22,GCCCGGCA,0.25
23,CGGTTTCA,0.263
24,CTAACGGA,0.38
25,AACCTATC,-0.00501

row,Sequence,PBM E-score
1,CACCGAAG,0.245
2,CGGCTTAG,0.229
3,AACCGATT,0.263
4,ATCGGAAG,0.236
5,TATCGGAA,0.409
6,GAGCGTGA,-0.183
7,GCGCCGGA,0.368
8,AACCGGGA,0.193
9,AACGGACT,0.337
10,CAGTTTCA,-0.241
11,CGGCTGTC,0.175
12,TACCCCTA,-0.146
13,CAGGCTAG,-0.279
14,GGCGGAGA,0.36
15,AAATAACC,0.0225
16,ATCCCAAC,-0.239
17,AGTCCGCG,0.297
18,AACTCGGA,0.345
19,CCGGACAC,0.351
20,ATCCGGCC,0.412
21,CGCTCCGA,0.324
22,GCGTCCGA,0.305
23,CCGGGCCA,0.348
24,GCACGGAA,0.215
25,GCGCAAAA,-0.00131

row,Sequence,PBM E-score
1,CCGGACGC,0.366
2,CTAGCGTC,-0.0893
3,ACGAAATC,0.0404
4,AGTGAGCA,-0.28
5,ACTAGGTC,-0.0578
6,GCCTGCAC,-0.137
7,ACGCCTCC,0.00213
8,ATCGCCCG,0.372
9,CGACCTTC,0.0839
10,GGATCGAC,0.17
11,CTCCTATA,-0.327
12,TGATAAAA,-0.0276
13,ATCTGCCG,0.318
14,CGTACGAG,0.0155
15,AAGCTAGC,-0.0783
16,ATATTTCC,0.427
17,ACGCTCGG,0.375
18,CCATCGGC,0.174
19,ATCCGAAG,0.326
20,CGGTGTTA,0.465
21,GAAGACTA,-0.0051
22,CCTGGTGC,-0.0907
23,CGCCGGGA,0.317
24,GAACGGAA,0.282
25,CGCGGATC,0.172

row,Sequence,PBM E-score
1,CGGACCAG,0.304
2,CATGGACA,-0.324
3,CCGGACCG,0.431
4,CTGGAGGC,-0.096
5,GGCCGTAA,0.377
6,CCTGAGTC,-0.0525
7,GGCGCCGA,0.313
8,TACGGAGA,0.326
9,ACAATCCC,0.254
10,GGTCCAAC,0.13
11,CGCTCGGA,0.404
12,TAGCTTAA,-0.135
13,CGGCGCAC,0.259
14,CAGACCGA,0.278
15,GGCCGATA,0.457
16,AACGGCCT,0.074
17,GCCCCGTA,0.0466
18,ATATCGCC,0.414
19,AATGTCCA,-0.104
20,CGGCAATC,0.284
